This note sets out measurements from paper PMC7862700, “An all-to-all approach to the identification of sequence-specific readers for epigenetic DNA modifications on cytosine”.

Assay in all cases: DAPPL (digital affinity profiling via proximity ligation, sequencing); 10 mM Tris-HCl pH 7.5, 50 mM NaCl, 1 mM DTT, 4% glycerol, room temperature, 30 min; GST-TFs on glutathione beads, 16-mer random dsDNA library, 0.1% formaldehyde crosslink after washing; high values mean tight binding
One assay deals with T1, FEV (Homo sapiens, UniProt Q99581 1-238).
T1 sequence: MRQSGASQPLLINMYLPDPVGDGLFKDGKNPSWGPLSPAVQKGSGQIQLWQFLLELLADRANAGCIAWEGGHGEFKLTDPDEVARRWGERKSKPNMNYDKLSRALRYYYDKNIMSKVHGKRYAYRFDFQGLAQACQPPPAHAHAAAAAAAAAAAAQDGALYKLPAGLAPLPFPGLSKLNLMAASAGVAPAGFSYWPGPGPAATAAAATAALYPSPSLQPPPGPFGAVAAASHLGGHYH
As to conditions: protein: recombinant; tags: N-terminal GST; dsDNA, one strand shown. Put shortly:
(§1)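 Binding signal is defined as a hexamer's read frequency for one factor over its frequency for the tag-only sample. To obtain reads, GST-fused human transcription factors were expressed in yeast, captured on glutathione beads, barcoded with DNA and pooled with that sample. Pools met 200 nmole of a 16-mer random double-stranded DNA library in Tris/NaCl/DTT/glycerol buffer for 30 min at room temperature before washing, 0.1% formaldehyde crosslinking, proximity ligation (BsaI/T4 ligase, 1 h, 37 °C), PCR and Illumina NextSeq500 sequencing.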

In another assay the target is ETV5 (Homo sapiens, UniProt P41161 1-510). The conditions noted are these: protein: recombinant; tags: N-terminal GST; dsDNA, one strand shown. An outline of the steps:
as §1

The next assay addresses HSF1 (Homo sapiens, UniProt Q00613 1-529). The conditions noted are these: protein: recombinant; tags: N-terminal GST; chain copies: 3; dsDNA, one strand shown. Put shortly:
as §1

Another assay has as its target T2, SPIC (Homo sapiens, UniProt Q8N5J4 1-248).
T2 sequence: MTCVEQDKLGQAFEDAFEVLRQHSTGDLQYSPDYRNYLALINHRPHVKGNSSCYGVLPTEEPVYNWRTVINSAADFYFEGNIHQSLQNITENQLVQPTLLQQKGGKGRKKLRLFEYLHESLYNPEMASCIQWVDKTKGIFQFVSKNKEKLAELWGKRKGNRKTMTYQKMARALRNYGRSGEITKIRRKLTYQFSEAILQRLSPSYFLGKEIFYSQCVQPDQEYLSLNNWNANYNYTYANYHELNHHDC
The conditions noted are these: protein: recombinant; tags: N-terminal GST; dsDNA, one strand shown. An outline of the steps:
as §1

The target of the next assay is ELF4 (Homo sapiens, UniProt Q99607 1-663). As to conditions: protein: recombinant; tags: N-terminal GST; dsDNA, one strand shown. An outline of the steps: as §1
In the next assay the target is T3, ELK4 (Homo sapiens, UniProt P28324-2 1-405).
T3 sequence: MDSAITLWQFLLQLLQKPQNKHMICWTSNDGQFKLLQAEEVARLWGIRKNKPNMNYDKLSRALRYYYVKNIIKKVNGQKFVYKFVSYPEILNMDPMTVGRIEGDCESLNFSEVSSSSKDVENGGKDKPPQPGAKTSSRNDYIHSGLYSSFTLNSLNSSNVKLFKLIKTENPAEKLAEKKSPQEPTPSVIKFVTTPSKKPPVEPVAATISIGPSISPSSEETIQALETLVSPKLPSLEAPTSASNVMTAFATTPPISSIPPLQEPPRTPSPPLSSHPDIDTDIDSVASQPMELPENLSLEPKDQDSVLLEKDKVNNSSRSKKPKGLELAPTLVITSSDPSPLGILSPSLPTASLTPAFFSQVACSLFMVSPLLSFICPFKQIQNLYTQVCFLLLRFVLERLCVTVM
The conditions noted are these: protein: recombinant; tags: N-terminal GST; dsDNA, one strand shown. Put shortly: as §1

In another assay the target is T4, ETV2 (Homo sapiens, UniProt O00321 1-342).
T4 sequence: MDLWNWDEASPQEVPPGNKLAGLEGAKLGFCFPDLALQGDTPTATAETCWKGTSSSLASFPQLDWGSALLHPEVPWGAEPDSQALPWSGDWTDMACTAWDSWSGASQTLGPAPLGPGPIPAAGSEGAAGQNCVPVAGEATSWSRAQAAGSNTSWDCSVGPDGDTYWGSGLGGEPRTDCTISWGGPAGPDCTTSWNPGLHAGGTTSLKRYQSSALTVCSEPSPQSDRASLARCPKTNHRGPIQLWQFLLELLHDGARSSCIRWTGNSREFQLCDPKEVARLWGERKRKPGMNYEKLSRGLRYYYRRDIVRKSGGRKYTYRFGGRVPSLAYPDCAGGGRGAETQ
As to conditions: protein: recombinant; tags: N-terminal GST; dsDNA, one strand shown. Put shortly:
as §1

For a further assay, the target named is T5, ELF3 (Homo sapiens, UniProt P78545 1-371).
T5 sequence: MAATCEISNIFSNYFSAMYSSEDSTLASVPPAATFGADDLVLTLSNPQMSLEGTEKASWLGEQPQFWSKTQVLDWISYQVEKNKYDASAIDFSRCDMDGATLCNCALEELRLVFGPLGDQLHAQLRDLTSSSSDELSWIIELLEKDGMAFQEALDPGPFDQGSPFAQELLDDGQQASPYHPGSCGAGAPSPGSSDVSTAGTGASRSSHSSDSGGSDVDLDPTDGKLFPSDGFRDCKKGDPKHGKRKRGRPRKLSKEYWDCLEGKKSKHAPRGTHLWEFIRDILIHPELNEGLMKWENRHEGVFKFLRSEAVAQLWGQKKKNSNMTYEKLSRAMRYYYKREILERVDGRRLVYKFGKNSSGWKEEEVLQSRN
As to conditions: protein: recombinant; tags: N-terminal GST; dsDNA, one strand shown. An outline of the steps: as §1

The target in another assay is CRX (Homo sapiens, UniProt O43186 1-299). The conditions noted are these: protein: recombinant; tags: N-terminal GST; dsDNA, one strand shown. Put shortly:
as §1

The target in the next assay is ETV1 (Homo sapiens, UniProt P50549 1-477). The conditions noted are these: protein: recombinant; tags: N-terminal GST; dsDNA, one strand shown. An outline of the steps: as §1
A further assay concerns the target T6, ERF (Homo sapiens, UniProt P50548 1-548).
T6 sequence: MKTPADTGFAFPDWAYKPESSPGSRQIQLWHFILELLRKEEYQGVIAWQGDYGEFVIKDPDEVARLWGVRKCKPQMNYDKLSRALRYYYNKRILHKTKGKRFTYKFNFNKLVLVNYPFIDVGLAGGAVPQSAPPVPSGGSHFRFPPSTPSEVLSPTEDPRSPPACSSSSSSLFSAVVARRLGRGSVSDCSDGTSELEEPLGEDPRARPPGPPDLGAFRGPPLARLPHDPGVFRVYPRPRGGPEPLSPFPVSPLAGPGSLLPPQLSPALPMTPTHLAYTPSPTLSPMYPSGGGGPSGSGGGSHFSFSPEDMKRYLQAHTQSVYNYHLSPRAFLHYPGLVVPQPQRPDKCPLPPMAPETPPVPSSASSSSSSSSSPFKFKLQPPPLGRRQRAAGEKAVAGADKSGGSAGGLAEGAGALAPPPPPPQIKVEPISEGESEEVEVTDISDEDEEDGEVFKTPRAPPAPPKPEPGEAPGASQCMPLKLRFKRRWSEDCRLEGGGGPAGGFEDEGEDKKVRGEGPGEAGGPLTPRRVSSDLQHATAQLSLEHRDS
The conditions noted are these: protein: recombinant; tags: N-terminal GST; dsDNA, one strand shown. An outline of the steps:
as §1

A further assay deals with T7, ETV3L (Homo sapiens, UniProt Q6ZN32 1-361).
T7 sequence: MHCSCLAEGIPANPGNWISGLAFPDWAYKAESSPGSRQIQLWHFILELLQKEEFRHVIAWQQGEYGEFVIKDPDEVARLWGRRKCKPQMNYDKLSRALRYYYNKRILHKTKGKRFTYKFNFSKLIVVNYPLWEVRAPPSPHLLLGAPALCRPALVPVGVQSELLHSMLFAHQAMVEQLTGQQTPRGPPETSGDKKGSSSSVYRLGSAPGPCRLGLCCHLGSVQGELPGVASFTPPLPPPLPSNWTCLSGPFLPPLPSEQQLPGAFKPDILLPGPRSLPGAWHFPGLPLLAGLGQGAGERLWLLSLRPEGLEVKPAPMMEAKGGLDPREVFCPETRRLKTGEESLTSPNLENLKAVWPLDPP
The conditions noted are these: protein: recombinant; tags: N-terminal GST; dsDNA, one strand shown. An outline of the steps:
as §1

The target in another assay is T8, ETS2 (Homo sapiens, UniProt P15036 1-469).
T8 sequence: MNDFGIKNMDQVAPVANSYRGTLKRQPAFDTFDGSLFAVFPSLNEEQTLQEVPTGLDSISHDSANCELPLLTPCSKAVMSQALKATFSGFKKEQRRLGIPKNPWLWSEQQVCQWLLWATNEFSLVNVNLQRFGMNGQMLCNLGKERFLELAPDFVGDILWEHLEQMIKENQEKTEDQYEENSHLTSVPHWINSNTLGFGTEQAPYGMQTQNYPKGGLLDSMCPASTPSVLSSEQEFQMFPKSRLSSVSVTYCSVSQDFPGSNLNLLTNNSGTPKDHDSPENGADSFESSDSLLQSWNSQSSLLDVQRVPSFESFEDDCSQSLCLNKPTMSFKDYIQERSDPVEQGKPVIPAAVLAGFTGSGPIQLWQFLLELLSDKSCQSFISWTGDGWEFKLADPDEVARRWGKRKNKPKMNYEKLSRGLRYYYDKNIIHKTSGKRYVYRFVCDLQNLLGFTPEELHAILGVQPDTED
As to conditions: protein: recombinant; tags: N-terminal GST; dsDNA, one strand shown. An outline of the steps:
as §1

The next assay addresses T9, SPDEF (Homo sapiens, UniProt O95238 1-335).
T9 sequence: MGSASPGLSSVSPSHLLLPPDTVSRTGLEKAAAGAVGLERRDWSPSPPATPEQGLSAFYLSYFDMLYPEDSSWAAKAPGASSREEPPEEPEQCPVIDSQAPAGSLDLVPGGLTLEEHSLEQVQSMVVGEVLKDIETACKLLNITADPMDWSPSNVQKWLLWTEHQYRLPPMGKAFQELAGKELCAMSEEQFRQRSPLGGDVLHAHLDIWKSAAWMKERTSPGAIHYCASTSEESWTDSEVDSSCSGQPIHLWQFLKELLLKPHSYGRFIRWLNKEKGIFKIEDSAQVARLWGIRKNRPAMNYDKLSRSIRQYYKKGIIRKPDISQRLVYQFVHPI
The conditions noted are these: protein: recombinant; tags: N-terminal GST; dsDNA, one strand shown. An outline of the steps:
as §1

For another assay, the target named is T10, ETV7 (Homo sapiens, UniProt Q9Y603 1-341).
T10 sequence: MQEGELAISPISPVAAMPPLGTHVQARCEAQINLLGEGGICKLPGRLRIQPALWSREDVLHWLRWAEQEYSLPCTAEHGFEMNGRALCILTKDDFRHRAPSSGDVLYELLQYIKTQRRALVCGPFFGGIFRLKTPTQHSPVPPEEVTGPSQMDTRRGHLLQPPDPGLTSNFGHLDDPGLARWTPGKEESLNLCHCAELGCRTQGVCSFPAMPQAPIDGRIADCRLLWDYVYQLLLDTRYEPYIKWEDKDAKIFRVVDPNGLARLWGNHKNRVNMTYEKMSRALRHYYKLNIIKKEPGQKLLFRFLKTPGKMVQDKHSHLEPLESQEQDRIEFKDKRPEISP
As to conditions: protein: recombinant; tags: N-terminal GST; dsDNA, one strand shown. An outline of the steps: as §1

The next assay has as its target T11, ELF5 (Homo sapiens, UniProt Q9UKW6-2 1-255).
T11 sequence: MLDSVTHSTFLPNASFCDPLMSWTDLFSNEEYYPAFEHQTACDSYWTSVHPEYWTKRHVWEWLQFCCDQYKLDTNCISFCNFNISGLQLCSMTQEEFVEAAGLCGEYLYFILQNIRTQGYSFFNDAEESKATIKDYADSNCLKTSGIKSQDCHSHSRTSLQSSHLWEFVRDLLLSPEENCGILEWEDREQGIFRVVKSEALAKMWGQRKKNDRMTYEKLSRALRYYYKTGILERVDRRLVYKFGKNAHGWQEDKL
As to conditions: protein: recombinant; tags: N-terminal GST; dsDNA, one strand shown. An outline of the steps:
as §1

Another assay has as its target T12, ETV3 (Homo sapiens, UniProt P41162-2 1-143).
T12 sequence: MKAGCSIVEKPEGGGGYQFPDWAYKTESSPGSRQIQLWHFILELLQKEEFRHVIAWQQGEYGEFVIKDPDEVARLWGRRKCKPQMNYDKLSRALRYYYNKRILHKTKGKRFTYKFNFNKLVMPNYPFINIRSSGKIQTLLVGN
As to conditions: protein: recombinant; tags: N-terminal GST; dsDNA, one strand shown. Put shortly: as §1

In a further assay the target is ETV6 (Homo sapiens, UniProt P41212 1-452). The conditions noted are these: protein: recombinant; tags: N-terminal GST; dsDNA, one strand shown. Put shortly: as §1
Chain of ETV6 (P41212 whole entry): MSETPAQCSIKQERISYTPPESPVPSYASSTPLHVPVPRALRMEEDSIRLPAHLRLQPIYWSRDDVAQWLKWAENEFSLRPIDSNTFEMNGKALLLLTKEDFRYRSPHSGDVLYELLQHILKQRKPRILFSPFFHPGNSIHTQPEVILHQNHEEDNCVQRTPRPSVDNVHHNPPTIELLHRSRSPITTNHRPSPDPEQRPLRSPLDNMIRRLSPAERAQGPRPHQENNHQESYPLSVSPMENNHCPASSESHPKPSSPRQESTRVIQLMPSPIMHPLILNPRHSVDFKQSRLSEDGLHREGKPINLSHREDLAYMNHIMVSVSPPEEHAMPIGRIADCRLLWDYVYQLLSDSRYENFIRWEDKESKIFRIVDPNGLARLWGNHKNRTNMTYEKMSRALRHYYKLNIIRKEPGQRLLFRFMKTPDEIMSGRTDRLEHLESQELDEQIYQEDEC

Chain of CRX (O43186 whole entry): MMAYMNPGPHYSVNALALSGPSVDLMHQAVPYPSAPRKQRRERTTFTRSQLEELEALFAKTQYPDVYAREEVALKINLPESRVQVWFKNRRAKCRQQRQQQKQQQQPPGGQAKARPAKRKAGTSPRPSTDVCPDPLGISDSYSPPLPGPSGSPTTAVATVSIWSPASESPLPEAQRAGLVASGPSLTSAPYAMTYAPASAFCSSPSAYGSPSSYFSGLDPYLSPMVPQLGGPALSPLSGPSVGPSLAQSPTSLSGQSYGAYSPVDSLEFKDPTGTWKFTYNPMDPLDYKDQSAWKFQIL
Chain of ELF4 (Q99607 whole entry): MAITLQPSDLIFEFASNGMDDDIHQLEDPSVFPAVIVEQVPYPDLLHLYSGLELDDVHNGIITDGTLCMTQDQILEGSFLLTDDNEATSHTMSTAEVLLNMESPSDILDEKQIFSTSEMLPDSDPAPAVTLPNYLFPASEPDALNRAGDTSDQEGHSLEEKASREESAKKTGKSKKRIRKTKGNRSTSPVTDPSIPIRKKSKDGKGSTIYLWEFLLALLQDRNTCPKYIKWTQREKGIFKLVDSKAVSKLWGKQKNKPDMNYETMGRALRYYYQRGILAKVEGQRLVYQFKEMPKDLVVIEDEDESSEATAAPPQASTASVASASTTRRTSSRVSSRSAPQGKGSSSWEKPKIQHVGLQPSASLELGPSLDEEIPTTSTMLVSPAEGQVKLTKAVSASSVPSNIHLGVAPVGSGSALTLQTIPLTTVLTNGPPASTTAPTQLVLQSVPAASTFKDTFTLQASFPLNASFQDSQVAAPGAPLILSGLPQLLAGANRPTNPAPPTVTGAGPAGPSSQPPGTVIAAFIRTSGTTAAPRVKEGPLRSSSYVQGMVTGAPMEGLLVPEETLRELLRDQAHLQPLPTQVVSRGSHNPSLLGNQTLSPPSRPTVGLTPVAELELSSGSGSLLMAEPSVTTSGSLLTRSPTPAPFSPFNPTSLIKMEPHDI
Chain of ETV5 (P41161 whole entry): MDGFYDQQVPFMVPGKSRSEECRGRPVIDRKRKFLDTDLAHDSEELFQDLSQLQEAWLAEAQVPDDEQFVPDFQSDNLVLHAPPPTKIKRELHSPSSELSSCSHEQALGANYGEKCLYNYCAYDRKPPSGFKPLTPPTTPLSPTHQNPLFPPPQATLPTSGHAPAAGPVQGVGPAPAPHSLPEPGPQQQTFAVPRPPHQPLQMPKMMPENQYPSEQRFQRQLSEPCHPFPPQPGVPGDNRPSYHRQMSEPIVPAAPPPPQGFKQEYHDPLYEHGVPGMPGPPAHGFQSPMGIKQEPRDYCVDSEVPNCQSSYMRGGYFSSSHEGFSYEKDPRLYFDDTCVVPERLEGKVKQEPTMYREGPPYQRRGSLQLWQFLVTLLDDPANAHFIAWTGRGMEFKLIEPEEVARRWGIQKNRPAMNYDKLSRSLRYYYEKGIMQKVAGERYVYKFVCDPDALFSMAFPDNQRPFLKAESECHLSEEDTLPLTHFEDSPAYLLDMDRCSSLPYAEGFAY
Chain of ETV1 (P50549 whole entry): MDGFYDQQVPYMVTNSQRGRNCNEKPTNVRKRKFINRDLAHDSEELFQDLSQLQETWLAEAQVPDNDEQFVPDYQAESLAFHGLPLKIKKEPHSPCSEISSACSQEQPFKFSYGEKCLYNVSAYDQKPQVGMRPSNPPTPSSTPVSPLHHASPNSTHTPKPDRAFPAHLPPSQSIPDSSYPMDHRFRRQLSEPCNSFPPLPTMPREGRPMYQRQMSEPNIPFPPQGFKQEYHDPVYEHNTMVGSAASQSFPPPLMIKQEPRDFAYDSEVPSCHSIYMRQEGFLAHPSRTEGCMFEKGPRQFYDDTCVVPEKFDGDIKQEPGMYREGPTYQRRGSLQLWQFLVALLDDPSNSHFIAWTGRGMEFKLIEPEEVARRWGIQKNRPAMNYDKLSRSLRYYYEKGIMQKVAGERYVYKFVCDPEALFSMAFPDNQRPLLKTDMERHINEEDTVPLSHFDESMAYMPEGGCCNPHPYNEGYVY
Chain of HSF1 (Q00613 whole entry): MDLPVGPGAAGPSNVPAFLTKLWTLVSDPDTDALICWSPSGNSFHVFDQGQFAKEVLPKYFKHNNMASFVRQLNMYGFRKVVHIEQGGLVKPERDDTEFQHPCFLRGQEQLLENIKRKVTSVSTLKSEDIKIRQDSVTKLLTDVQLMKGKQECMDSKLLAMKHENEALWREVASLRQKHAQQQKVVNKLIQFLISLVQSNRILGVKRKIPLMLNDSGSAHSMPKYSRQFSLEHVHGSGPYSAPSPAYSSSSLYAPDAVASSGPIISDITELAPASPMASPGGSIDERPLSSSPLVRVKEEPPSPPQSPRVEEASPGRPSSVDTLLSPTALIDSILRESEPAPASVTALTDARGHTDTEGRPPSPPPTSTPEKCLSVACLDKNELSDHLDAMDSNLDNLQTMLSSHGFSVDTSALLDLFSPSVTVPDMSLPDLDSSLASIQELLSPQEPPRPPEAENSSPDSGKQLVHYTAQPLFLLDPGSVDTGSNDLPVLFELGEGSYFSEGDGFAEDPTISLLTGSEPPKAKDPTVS

Consider ATCAAC, for which the binding signal with FEV was 1.13 fold enrichment (6-mer frequency, TF over GST control); in the assay with ETV5 it was 1.04 fold enrichment (6-mer frequency, TF over GST control); in the assay with HSF1, 1.02 fold enrichment (6-mer frequency, TF over GST control); with SPIC it was 1.03 fold enrichment (6-mer frequency, TF over GST control); with ELF4, 1.09 fold enrichment (6-mer frequency, TF over GST control); with ELK4, 1.14 fold enrichment (6-mer frequency, TF over GST control). Moreover, the binding signal is 1.18 fold enrichment (6-mer frequency, TF over GST control) with ETV2; 1.08 fold enrichment (6-mer frequency, TF over GST control) in the assay with ELF3; 1.25 fold enrichment (6-mer frequency, TF over GST control) in the assay with CRX; 1.1 fold enrichment (6-mer frequency, TF over GST control) with ETV1; 1.15 fold enrichment (6-mer frequency, TF over GST control) with ERF; 1.23 fold enrichment (6-mer frequency, TF over GST control) with ETV3L. The binding signal in the assay with ETS2 was 1.18 fold enrichment (6-mer frequency, TF over GST control); with SPDEF, 1.06 fold enrichment (6-mer frequency, TF over GST control); with ETV7, 1.02 fold enrichment (6-mer frequency, TF over GST control); with ELF5, 1.02 fold enrichment (6-mer frequency, TF over GST control); with ETV3, 1.12 fold enrichment (6-mer frequency, TF over GST control); with ETV6 it was 1.1 fold enrichment (6-mer frequency, TF over GST control).
